# Screening results from PubChem BioAssay.
# Most compounds without a hit are left out; they make up all but 4.9% or so of the library.
# PP1 inh = blocks human PP1-alpha phosphatase, a PP5 counter-screen; P62136; purified PP1alpha, OMFP fluorescence; inhibition, % at 6.7 µM; 320,000 compounds, 0.9% hits; AID 2235;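 active means inhibition above the mean inhibition of all tested compounds plus 3 SD, computed separately for each screening campaign, cut at about 15% in these data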
# PP5 primary = blocks human protein phosphatase 5 activity; 320,000 compounds, 0.18% hits; P53041; inhibition, % at 6.7 µM; purified PP5c, OMFP substrate fluorescence;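 active means inhibition above the campaign's mean inhibition across all tested compounds plus 3 SD, cut at about 9.5% in these data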;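 further: 0% = DMSO only and 100% = 100 µM cantharidin control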
# Target sequence (P53041 whole entry, looked up): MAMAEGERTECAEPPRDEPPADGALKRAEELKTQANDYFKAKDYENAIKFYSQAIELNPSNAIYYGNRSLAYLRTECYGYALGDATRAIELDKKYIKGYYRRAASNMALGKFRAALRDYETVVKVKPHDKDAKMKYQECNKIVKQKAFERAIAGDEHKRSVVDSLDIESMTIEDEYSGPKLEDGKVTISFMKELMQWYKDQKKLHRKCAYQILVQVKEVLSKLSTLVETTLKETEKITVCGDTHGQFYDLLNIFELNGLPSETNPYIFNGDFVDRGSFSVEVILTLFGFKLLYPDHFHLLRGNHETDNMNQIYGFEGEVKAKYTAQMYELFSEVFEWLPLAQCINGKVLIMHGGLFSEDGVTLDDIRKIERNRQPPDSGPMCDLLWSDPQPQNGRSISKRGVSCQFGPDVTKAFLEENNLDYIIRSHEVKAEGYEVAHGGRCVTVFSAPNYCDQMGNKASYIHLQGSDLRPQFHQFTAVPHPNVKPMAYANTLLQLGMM
# Mdm2-MdmX inh = human Mdm2/MdmX binding inhibition. SaOS-2 split-luciferase Mdm2/MdmX complementation, luminescence. 330,000 compounds, 3% hits. AID 485346. inhibition, % at 8 µM. O15151+Q00987;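 active means inhibition of at least 50% at 8 µM in the primary screen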
# Beta apoptosis = blocks beta cell apoptosis. INS-1E cytokine-induced death, ATP luminescence, 48 h; percent of positive-control rescue, neutral wells zero. 300,000 compounds, 0.8% hits. protection from apoptosis, % (test concentration not listed);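 active means Every replicate reaches about 75%, or at least half do and their mean reaches it too, limit read from the data; inconclusive means At least half of replicates reach the limit but their mean does not; inactive means Under half of replicates reach the limit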;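 further: 0% = cytokine-treated negative control wells and 100% = positive control rescue; higher means more ATP so stronger rescue from cytokine killing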
# Calb FLC = C. albicans growth modulation with fluconazole; C. albicans CaCi-2 (fluconazole-resistant clinical isolate) + fluconazole, Alamar Blue growth, 48 h; growth inhibition, % (no concentration beside the values); 300,000 compounds, 0.57% hits;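 active means growth inhibition above about 58% in most replicates, limit read from the data, passing the limit was not always enough; inconclusive means exactly half the replicates above a set limit; inactive means most replicates below a set limit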;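 further: all wells also contain fluconazole at 8 µg/ml as a sub-toxic cotreatment; 0% = median of DMSO wells and 100% = median of geldanamycin control wells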
# CSC inhib = cancer stem cell inhibition; AID 2717; 300,000 compounds, 1.1% hits; cancer stem cell-like cells viability, luminescence; inhibition, % at 7.5 µM; in the data active means inhibition above about 75%; inconclusive means no clear call, values can overlap the other calls; tested in HMLE shEcad cells
# Mdm2-MdmX conf = human Mdm2/MdmX binding inhibition, confirmed; shares compounds with Mdm2-MdmX inh; luminescent assay; 10,000 compounds, 55% hits; inhibition, % at 8 µM; AID 489028; in the data active means inhibition above about 40%
# FLuc counter = inhibits full-length luciferase, flagging false Mdm2/MdmX hits; shares compounds with Mdm2-MdmX inh; SaOS-2 full-length luciferase counterscreen, luminescence; inhibition, % at 8 µM; 6,200 compounds, 77% hits;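 active means mean inhibition at 8 µM reaching about 37%, which flags the compound as non-specific, limit read from the data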;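 further: p53-null SaOS-2 cells with luciferase driven by a doxycycline-inducible promoter; compound on cells about two nights before reading with doxycycline added after day one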
# Numbers without * were called inactive; u = inconclusive; x = not tested or not shown; + = active, no number.
SMILES,PP1 inh,PP5 primary,Mdm2-MdmX inh,Beta apoptosis,Calb FLC,CSC inhib,Mdm2-MdmX conf,FLuc counter
Cc1cc(=O)n2[nH]c(N)c(N=Nc3ccccc3)c2n1,1,4,x,-7,-12,5,x,x
CCN(CC)CCn1c2c(c(SCC(=O)Nc3nc(C)cs3)nc1=O)CCC2,-2,0,52*,-11,-2,-9,15,x
COc1cc(/C=C(/C#N)c2nc3ccccc3[nH]2)ccc1Oc1ncccc1[N+](=O)[O-],4,3,68*,11,-10,9,26,x
O=C(CCl)N(CCc1ccccc1)CCc1ccccc1,5,0,91*,3,-12,x,8,x
O=C(O)CCC(=O)Nc1ccc(-n2ccc(C(F)(F)F)n2)cc1,-7,2,11,-3,-1,-2,x,x
O=C(Nc1ccccc1Cc1ccccc1)c1ccccc1NS(=O)(=O)c1ccc(Cl)s1,5,4,93*,47,u,+,92*,21
Cc1nnc2ccc(-c3cccc(NS(=O)(=O)c4cc(F)ccc4F)c3)nn12,2,1,49,5,-5,14,x,x
COc1ccc(/C=N/NC(=O)c2ccc(COc3cccc4cccnc34)cc2)cc1O,-1,0,-1,-3,-1,2,x,x
Cc1ccc(C(=O)Cn2c(C(=O)/C=C/c3ccccc3)nc3ccccc32)cc1,0,1,56*,41,3,41,55*,53*
CC1CC(C)CN(S(=O)(=O)c2ccc(NC(=O)c3ccc(=O)[nH]c3)cc2)C1 (stereo not drawn),-1,2,59*,19,x,42,51*,74*
C=CCN1C(=O)/C(=C/c2ccc(-c3ccc(F)cc3)o2)SC1=S,0,0,14,-5,3,-3,x,x
O=C(Nc1ccc(O)c2c(=O)cc(-c3ccccc3Cl)oc12)c1ccc(Cl)c(Cl)c1,-1,2,66*,-2,2,-3,26,x
Cc1cccc(N2N=C(C(=O)Nc3nc(C)cs3)CCC2=O)c1,-1,-1,13,-2,3,-10,x,x
Cc1ccc2nc(-c3ccccc3)cc(C(=O)N(C)CC(=O)Nc3ccccc3Br)c2c1,1,4,53*,9,3,x,28,x
O=C(Nc1ccccc1)c1nn(-c2ccccc2)c(=O)cc1C(F)(F)F,-5,0,16,1,7,3,x,x
O=C(Cc1ccc([N+](=O)[O-])cc1)Nc1cc(C(F)(F)F)cc(C(F)(F)F)c1,-2,3,51*,13,-3,13,75*,63*
O=[N+]([O-])c1cc([N+](=O)[O-])c(Oc2c(Cl)cccc2Cl)cc1NN1CCCCC1,-1,0,25,17,-6,17,x,x
CCc1csc(CNC(=O)C2CCC(=O)N(Cc3cccc(F)c3)C2)n1 (stereo not drawn),-5,-1,27,-1,-6,-3,x,x
O=C(Oc1ccc2ccccc2c1Br)N1CCCCCC1,0,-2,59*,9,3,-17,42*,150*
Cc1cc(Cl)c2oc(C(=O)N(C)CCc3cnn(C)c3)c(C)c2c1,1,1,1,3,3,17,x,x
Cc1ccc(C(=O)N/C(=C\c2ccc(-c3cccc([N+](=O)[O-])c3)o2)C(=O)NCCCN2CCOCC2)cc1,-10,-6,51*,10,6,13,14,x
O=c1c2ccccc2ncn1Cc1cccc2ccccc12,0,1,19,1,41,19,x,x
CC1(C)CC(=O)C2=C(C1)NC1=C(C(=O)c3ccccc31)C2c1ccc(O)cc1 (stereo not drawn),3,3,23,-2,30,-1,x,x
COc1ccc(C(=O)NCCS(=O)(=O)N2CCOCC2)cc1,-2,-1,-18,0,-6,6,x,x
CC(C)=CCC[C@](C)(OC1OC(COC2OCC(O)C(O)C2O)C(O)C(O)C1O)C1CC[C@]2(C)C1C(O)CC1[C@@]3(C)CCC(O[C@@H]4O[C@H](CO)C(O)C(O)C4O[C@@H]4OC(CO)C(O)C(O)C4O)C(C)(C)C3CC[C@]12C (stereo partly drawn),x,x,-6,4,x,-3,x,x
COc1cc(NC(=O)CSc2ccc(-c3ccccn3)nn2)cc(OC)c1,0,1,65*,30,-4,-13,59*,57*
CC(OC(=O)c1ccc(-c2ccc([N+](=O)[O-])cc2)o1)C(=O)NC(N)=O (stereo not drawn),-3,1,-3,2,-4,-6,x,x
